Measured values: PubChem BioAssay (NCI)
About 83,000 compounds went through this panel and 20% of them were active in at least one assay; those are over-represented in the sample as a whole.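 Activity criterion: percent growth below 10, measured after cells in 96-well plates were exposed to a single compound concentration for 48 hours.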 Values without a mark were called inactive. Activity calls are given as the source filed them.

Key:
Test in all cases: NCI-60 one-dose screen, 48 h (100 = growth as untreated, 0 = no growth, -100 = all killed)
Details in all cases: 10 µM unless noted
HCT-15 colon = system: HCT-15 colon
HT29 colon = system: HT29 colon
SNB-75 CNS = system: SNB-75 CNS
U251 CNS = system: U251 CNS
PC-3 prostate = system: PC-3 prostate
SK-MEL-5 melanoma = system: SK-MEL-5 melanoma
UACC-62 melanoma = system: UACC-62 melanoma
LOX IMVI melanoma = system: LOX IMVI melanoma
SK-MEL-28 melanoma = system: SK-MEL-28 melanoma
SK-MEL-2 melanoma = system: SK-MEL-2 melanoma
EKVX NSCLC = system: EKVX NSCLC
SN12C renal = system: SN12C renal
UO-31 renal = system: UO-31 renal
TK-10 renal = system: TK-10 renal
ACHN renal = system: ACHN renal
CAKI-1 renal = system: CAKI-1 renal
A498 renal = system: A498 renal
CCRF-CEM leukemia = system: CCRF-CEM leukemia
MOLT-4 leukemia = system: MOLT-4 leukemia

Row | Compound | growth (HCT-15 colon) | growth (HT29 colon) | growth (SNB-75 CNS) | growth (U251 CNS) | growth (PC-3 prostate) | growth (SK-MEL-5 melanoma) | growth (UACC-62 melanoma) | growth (LOX IMVI melanoma) | growth (SK-MEL-28 melanoma) | growth (SK-MEL-2 melanoma) | growth (EKVX NSCLC) | growth (SN12C renal) | growth (UO-31 renal) | growth (TK-10 renal) | growth (ACHN renal) | growth (CAKI-1 renal) | growth (A498 renal) | growth (CCRF-CEM leukemia) | growth (MOLT-4 leukemia)
1 | CC(C)OC(=O)NNC(=O)c1ccncc1 | 101% | 110% | 91% | 98.1% | 104% | 114% | 94% | 101% | 110% | 84.4% | 106% | 100% | 77.8% | 103% | 96% | 94.4% | 119% | 132% | 102%
2 | O=C(CCCCCCCn1cc(-c2cccnc2)nn1)Nc1ccccc1-c1ccccc1 | 24.1% | 39% | 92.3% | 31.1% | 49.3% | 30.5% | 60.6% | 57.3% | 71% | 87.9% |  | 25.8% | 62% | 84% | 54.8% | 17% | 83.3% | 59.9% | 47.4%
3 | COc1ccc(/C(C)=C(\c2ccc(Cl)cc2)c2ccc(OCCCN(C)C)cc2)cc1F | 7.7% (active) | 3.41% (active) | 70.6% | 38.5% | 59.2% | 84.1% | 45.7% | -74.1% (active) | 37.8% |  | 85.4% | 76% | 54.2% | 78.6% | 76.7% | 57.3% | 80.1% | 48.2% | 43.1%
4 | Cc1cc(-c2noc(C(F)(F)F)n2)ccc1N1CCN(c2cc(C(=O)N(C)C)no2)CC1 | 70.3% | 78.3% | 73% | 71.9% | 56.8% | 2.91% (active) | 62.1% | 62.4% | 84.8% | 73% | 49.5% | 83% | 62.7% | 81.2% | 63.9% | 67.7% |  | 65.3% | 71.5%
5 | Cn1nnnc1-c1ccc(N)cc1 | 98.9% | 95% | 88.4% | 100% | 93.9% | 102% | 99.7% | 95.1% | 103% | 89% | 93.8% | 110% | 79% | 97.3% | 98.7% | 93.2% |  | 100% | 92.5%
6 | COC1=CC(c2ccc[nH]2)=N/C1=C\c1[nH]c(C)c(C(=O)OCCn2cc(CCC[C@@H]3Cc4cc(O)ccc4C4CC[C@]5(C)[C@@H](O)CC[C@H]5C43)nn2)c1C (stereo partly specified) | 25% | 18.9% | 44.7% | 47.1% | 50.4% | 88.2% |  | -17% (active) | 94.5% | 122% |  |  | 44.7% | 96.9% | 66.5% | 46.4% | 49.6% | 36.8% | 62.1%
7 | CCN(CC)CC(=O)Nc1cccc(C(=O)OC(C)C)c1 | 93.9% | 81.5% | 107% | 100% | 80.8% | 107% | 102% | 96.2% | 102% | 81.9% | 96.4% | 107% | 89.7% |  |  |  | 140% | 86.6% | 96.2%
8 | O=C1N(c2ccccc2)C(=S)N[C@]12[C@H](c1ccccc1)C1CCCN1[C@]21C(=O)NC2C=CC(Cl)=C[C@H]21 (stereo partly specified) | 100% | 82.6% | 96.6% | 85% | 47.8% | 93.1% | 82.7% | 100% | 117% | 91% | 100% | 98% | 71.3% | 113% |  |  | 107% | 77.6% | 79%
9 | Cc1ccc(S(=O)(=O)Nc2sccc2-c2nc(-c3ccccc3)no2)cc1 | 97.9% | 100% | 84.4% | 93.9% | 86.4% | 98.6% | 79.1% | 91% | 92.9% | 91.6% | 94.2% | 95.1% | 70.4% | 103% | 89.9% | 81.3% | 96.3% | 92.1% | 98%
10 | CCCc1cc(=O)oc2c3c(c4c(c12)OC(C)(C)C=C4)O[C@@H](C)[C@H](C)C3=O | 98.1% | 41% | 87.7% | 65.7% | 40.7% | 32.1% | 66% | 81.2% |  | 97.1% | 63% | 82.7% | 71.9% | 83.2% | 84.2% | 72.8% |  | 70.3% | 69.1%
11 | Cc1cc2c(F)c(Oc3ncnc(Nc4ccc(N5C[C@@H](C)N[C@@H](C)C5)cc4)c3C#N)cc(F)c2[nH]1 | 0.331% (active) | -47.6% (active) | -28.2% (active) | 11.2% | 42.4% | 21.7% | 85.8% | -60.5% (active) | -63.6% (active) |  | 78.7% |  | 70% | 70.9% | -12.2% (active) | 40.3% | 15.6% | 7.66% (active) | -15.9% (active)
12 | COc1cc(C(=O)/C=C/c2c(-c3ccc(F)cc3)nc3ncccn23)cc(OC)c1OC | 43.5% | 38.2% | 59.2% | 48.2% | 47% | 30.5% | 52.2% | 36.4% | 49.2% | 30.1% | 52.3% | 60.8% | 35.7% | 78.2% | 47% | 16.2% | 69.9% | 18.9% | 50.7%
13 | Cc1nc2ccccc2c(/C=C/c2ccc(Cl)cc2)c1C(=O)/C=C/c1ccc(Cl)cc1 | -31.3% (active) | 3.75% (active) | 81.5% | -71.6% (active) | -18% (active) | -71.7% (active) | -42.9% (active) | -93.8% (active) | -66.6% (active) | -13.6% (active) | -11.9% (active) | -61.6% (active) | -86.2% (active) | -6.59% (active) | -90.3% (active) | -33.8% (active) | -75.5% (active) | 7.4% (active) | 5.06% (active)
